The results in this text go back to PubChem BioAssay (NCI).

This is part of a sample that, as a whole, favours compounds with a hit. Of some 83,000 tested, about 20% had one in any assay.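 Results are percent growth after 48 hours of single-concentration exposure. 100 means growth as in untreated cells, lower positive values show inhibition; negative values down to -100 show cell death.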 Values without a mark were called inactive. Activity calls are given as the source filed them. How the source made its calls: active means growth percent below 10; inactive means the rest.

Test systems include NCI-H23 lung; NCI-H226 lung; NCI-H322M lung; HOP-62 NSCLC; NCI-H460 lung; HOP-92 NSCLC; NCI-H522 lung; A549/ATCC NSCLC; 786-0 renal; COLO 205 colon.
What all share (test): NCI-60 one-dose screen, 48 h (100 = growth as untreated, 0 = no growth, -100 = all killed)
What all share (details): 10 µM unless noted

Consider `O=c1c2sc3ncc(Cl)cc3c2nnn1-c1cccc(Cl)c1`, for which the growth in the experiment with NCI-H23 lung is 83.8%; with NCI-H226 lung, 33.4%; in the experiment with NCI-H322M lung it was 56.8%; in the experiment with HOP-62 NSCLC, 47.7%; in the experiment on NCI-H460 lung, 22%; in the experiment on HOP-92 NSCLC, 63.8%. In addition, the growth in the experiment with NCI-H522 lung is 82%; in the experiment with A549/ATCC NSCLC, 42.5%; with 786-0 renal, 72.5%; in the experiment with COLO 205 colon, 89.4%.

With `CCOC(=O)NNc1cccc(Cl)c1`, the growth is 93.8% in the experiment with NCI-H23 lung; 84.7% in the experiment with NCI-H226 lung; 104% with NCI-H322M lung; 103% with HOP-62 NSCLC; 103% with NCI-H460 lung; 87.5% in the experiment on HOP-92 NSCLC. Also, the growth in the experiment with NCI-H522 lung is 96.6%; in the experiment on A549/ATCC NSCLC, 107%; with 786-0 renal it was 112%; in the experiment on COLO 205 colon it was 123%.

In the case of `O=C(CCCCCCc1nc2ccc(Br)cc2[nH]1)NO`, the growth with NCI-H23 lung was -25.6% (active); in the experiment on NCI-H226 lung it was 19.3%; in the experiment on NCI-H322M lung, 4.52% (active); in the experiment on HOP-62 NSCLC, 12.5%; with NCI-H460 lung, -25.6% (active); in the experiment with HOP-92 NSCLC it was -21.7% (active). The growth is -16% (active) in the experiment on NCI-H522 lung, 7.55% (active) with A549/ATCC NSCLC, -4.46% (active) in the experiment on 786-0 renal and -98.5% (active) in the experiment with COLO 205 colon.

As to `COc1ccc2[nH]c(O)c(/C=c3/ccc4c(c3)N=C(c3ccc(C(F)(F)F)cc3)N=4)c2c1`, the growth in the experiment with NCI-H23 lung was 82.4%; in the experiment with NCI-H226 lung, 96.9%; in the experiment on NCI-H322M lung, 76.1%; with HOP-62 NSCLC, 100%; in the experiment on NCI-H460 lung, 53.5%; in the experiment on HOP-92 NSCLC it was 71.9%. Further, the growth with NCI-H522 lung was 89.6%; in the experiment with A549/ATCC NSCLC it was 66.4%; with 786-0 renal, 37.3%; in the experiment on COLO 205 colon, 102%.

As for `FC(F)(F)c1ccc(/C=N/Nc2nnc3n2N=C(c2ccc(Cl)cc2)CS3)cc1`, the growth is 64.8% with NCI-H23 lung; 20.7% in the experiment on NCI-H226 lung; 60.9% in the experiment with NCI-H322M lung; 16.4% in the experiment with HOP-62 NSCLC; 43.9% in the experiment on NCI-H460 lung; 3.52% (active) in the experiment with HOP-92 NSCLC. For the same molecule, the growth in the experiment on NCI-H522 lung is 58.1%; in the experiment with A549/ATCC NSCLC it was 51.7%; with 786-0 renal it was 27.6%; in the experiment on COLO 205 colon it was 89.3%.

On to `N=C(N)c1ccc(-c2ccc(-c3cc(Cl)cc(Cl)c3)o2)nc1`, for which the growth in the experiment with NCI-H23 lung was 3.49% (active); with NCI-H226 lung, 99.5%; with NCI-H322M lung it was -30.9% (active); in the experiment with HOP-62 NSCLC, -72.7% (active); with NCI-H460 lung, -78.8% (active); in the experiment on HOP-92 NSCLC it was 73.3%. Moreover, the growth in the experiment with NCI-H522 lung is -67.4% (active); with A549/ATCC NSCLC it was -68.8% (active); in the experiment on 786-0 renal, -64.9% (active); in the experiment on COLO 205 colon, -76.6% (active).

With `COc1cc(Cn2c(-c3ccccc3)cc3c2-c2oncc2CC3)cc(OC)c1OC`, the growth was 48.4% with NCI-H23 lung; 51% in the experiment on NCI-H226 lung; -13.2% (active) in the experiment with NCI-H322M lung; 39% in the experiment on HOP-62 NSCLC; 9.75% (active) with NCI-H460 lung; 28% in the experiment on HOP-92 NSCLC. The growth in the experiment on NCI-H522 lung was 5.31% (active); with A549/ATCC NSCLC it was 23.9%; in the experiment on 786-0 renal it was 32.7%; in the experiment with COLO 205 colon, 14.5%.

On to `COc1ccc(-c2cnc3ccnn3c2-c2cc(OC)c(OC)c(OC)c2)cc1`, for which the growth in the experiment with NCI-H23 lung is 42.7%; in the experiment with NCI-H226 lung, 65.5%; in the experiment with NCI-H322M lung, 55.8%; in the experiment with HOP-62 NSCLC it was 40%; with NCI-H460 lung it was 11.1%; with HOP-92 NSCLC it was 103%. In addition, the growth with NCI-H522 lung was 10.1%; with A549/ATCC NSCLC it was 46.8%; in the experiment with 786-0 renal, 40.3%; with COLO 205 colon it was -31.2% (active).

For `C/C=C(\C)C(C(=O)NC1CCCCC1)N(C(=O)C1CCc2cc(F)ccc2O1)c1ccc([N+](=O)[O-])cc1` (stereo not given), the growth is 91.9% in the experiment on NCI-H23 lung; 72.5% with NCI-H226 lung; 92.8% in the experiment with NCI-H322M lung; 87.3% with HOP-62 NSCLC; 82.5% in the experiment on NCI-H460 lung; 92.6% with HOP-92 NSCLC. For the same molecule, the growth with NCI-H522 lung was 81.9%; with A549/ATCC NSCLC, 79.1%; in the experiment with 786-0 renal, 90.1%; in the experiment on COLO 205 colon it was 98.7%.

On to `O=C(Cc1ccc(Nc2ccnc(C(F)(F)F)c2)cc1)N/N=C/c1ccccc1O`, for which the growth is 37.7% in the experiment on NCI-H23 lung; 51.4% in the experiment on NCI-H226 lung; 32% in the experiment with NCI-H322M lung; -9.42% (active) with HOP-62 NSCLC; 3.37% (active) in the experiment on NCI-H460 lung; 75.8% in the experiment on HOP-92 NSCLC. Besides, the growth is 22.5% in the experiment on NCI-H522 lung, 36.2% with A549/ATCC NSCLC, 6.73% (active) in the experiment on 786-0 renal and 14% with COLO 205 colon.

Regarding `Cc1c(-c2ccc(-c3ccccc3F)cc2)nc2ccc(F)cc2c1C(=O)O`, the growth with NCI-H23 lung was 54.6%; in the experiment with NCI-H226 lung it was 65.4%; in the experiment on NCI-H322M lung, 44.5%; with HOP-62 NSCLC it was 49.3%; in the experiment on NCI-H460 lung it was 10.6%; with HOP-92 NSCLC, 42.5%. For the same molecule, the growth with NCI-H522 lung is 34.3%; with A549/ATCC NSCLC, 34.7%; with 786-0 renal, 23%; in the experiment with COLO 205 colon, 49.2%.

With `NC(N)=N/N=C\c1ccc(OCc2ccccc2)cc1`, the growth with NCI-H23 lung is 84%; in the experiment on NCI-H226 lung, 46.4%; with NCI-H322M lung it was 93.4%; with HOP-62 NSCLC, 62.8%; in the experiment on NCI-H460 lung it was 96.4%; with HOP-92 NSCLC, 40.2%. Moreover, the growth was 77.3% with NCI-H522 lung, 82.8% in the experiment on A549/ATCC NSCLC, 81.7% in the experiment with 786-0 renal and -62.8% (active) in the experiment with COLO 205 colon.

As to `COC1=CC(c2ccc[nH]2)=N/C1=C\c1[nH]c(C)c(C(=O)CCCCCCCCC(=O)O[C@H]2CC[C@H]3C4CCc5cc(O)ccc5C4CC[C@]23C)c1C` (stereo not given in full), the growth in the experiment on NCI-H23 lung was 40.3%; with NCI-H226 lung, 24.9%; with NCI-H322M lung, 51.5%; with HOP-62 NSCLC, 50.7%; with NCI-H460 lung it was 14.9%; in the experiment with HOP-92 NSCLC, -14.6% (active). The growth in the experiment with NCI-H522 lung is 15%; in the experiment on A549/ATCC NSCLC, 4.12% (active); in the experiment on 786-0 renal it was 19.9%; in the experiment on COLO 205 colon, 18.5%.

Turning to `NS(=O)(=O)c1ccc(N2N=C(c3cccs3)CC2c2ccccc2O)cc1` (stereo not given), the growth in the experiment on NCI-H23 lung was 28.1%; with NCI-H226 lung it was 19.2%; in the experiment on NCI-H322M lung, 25.4%; in the experiment on HOP-62 NSCLC it was 24.4%; in the experiment on NCI-H460 lung, -0.156% (active); in the experiment with HOP-92 NSCLC, -8.37% (active). Besides, the growth with NCI-H522 lung was -23.9% (active); in the experiment with A549/ATCC NSCLC, 7.33% (active); in the experiment with 786-0 renal it was 10.8%; in the experiment on COLO 205 colon, -73.7% (active).
